In the library only some 0.27% were active in any assay of this set; here they are far more common.
Chronic BCR inh: chronic active BCR signaling inhibition; ABC-DLBCL IkBa-CBG/CBR reporter, luminescence ratio, 4 h; Potency, µM (top dose mostly 46.1 µM), inactives show top-dose activity change, negative = inhibition, hits mostly inhibitors; actives 0.05% (n = 340,000); AID 493014; active = well fitted inhibition curve with a large enough effect in the signal ratio, with a control signal flat, not every such curve was filed as active; inconclusive = small, poorly fitted or top-dose-only effect, or effect the other way, or a change in a side signal; the % refers to the signal ratio;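 note: plate controls were basal doxycycline-induced cells for no effect and cells given 10 µM MG132 for full effect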
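Doxycycline induced both beetle luciferases in TMD8 lymphoma cells; IKK-driven degradation limits the IkappaBalpha-fused green signal, while red luminescence normalises for cell number and nonspecific effects. Compounds tested up to 46 uM, 4 hrs.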
MBNL1 CUG block: blocks human MBNL1 binding to CUG repeat RNA | Q9NR56 | actives 0.036% (n = 280,000) | TR-FRET MBNL1-His/biotin-(CUG)12 binding, 665/545 ratio | Potency, µM (series often up to 57.5 µM), without a hit: top-dose activity change, negative = inhibition, usual class: inhibitors; active = well fitted inhibition curve with a large enough effect in the signal ratio, with a control signal flat, not every such curve was filed as active; inconclusive = small, poorly fitted or top-dose-only effect, or effect the other way, or a change in a side signal; inactive = no such curve, though single readings can be large or run the other way; the % refers to the signal ratio; note: % is set by controls: 0 for no effect and ±100 for the full control effect
Target sequence (Q9NR56 whole entry, looked up): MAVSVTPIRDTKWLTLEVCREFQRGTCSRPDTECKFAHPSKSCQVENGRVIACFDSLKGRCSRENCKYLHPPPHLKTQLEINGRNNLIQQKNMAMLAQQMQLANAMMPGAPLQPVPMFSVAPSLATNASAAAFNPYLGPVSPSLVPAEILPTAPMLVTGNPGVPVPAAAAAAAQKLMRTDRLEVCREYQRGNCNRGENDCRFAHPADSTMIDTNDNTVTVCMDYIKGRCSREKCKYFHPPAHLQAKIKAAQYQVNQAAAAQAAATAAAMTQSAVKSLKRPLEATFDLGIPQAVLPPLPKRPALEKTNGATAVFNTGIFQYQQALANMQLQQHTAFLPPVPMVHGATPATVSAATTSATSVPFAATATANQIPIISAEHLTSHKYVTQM
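MBNL1-His + Biotin-(CUG)12, cpd titration 92 nM–58 uM; Tb anti-His Ab 0.055 ng/ul, SA-XL665 5 nM (final); 60 min RT; ratiometric 665/545 nm, Ex 340 nm; normalized to buffer and full-complex controls.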
B2AR arrestin: agonists driving beta-arrestin recruitment to human beta2-adrenergic receptor; actives 0.02% (n = 330,000); beta-arrestin recruitment to beta2AR, cell-based reporter; P07550; Potency, µM (top dose mostly 46.1 µM), for inactives: at the top dose activation, hits mostly activators;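 note: 0% = DMSO controls and full agonism = EC100 isoproterenol or metaproterenol; nearly all actives have a fitted effect of over 65% in size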
Tb PFK inh-1: inhibitors of T. brucei phosphofructokinase | O15648 | T. brucei PFK, ADP-Glo luminescence | Potency, µM (top dose mostly 57.5 µM), for the others: at the highest dose activity, negative = inhibition, hits mostly inhibitors | actives 0.17% (n = 330,000);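 note: 0% = uninhibited 1x PFK enzyme wells and -100% = no-enzyme wells; nearly all actives have a fitted effect of over 60% in size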
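In TEA buffer at pH 8.0 with 5 mM MgCl2, enzyme (1.25 nM) converted F6P (0.5 mM) and ATP (0.1 mM) for 45 min at room temperature. ADP product was read by luciferase luminescence.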
Tb PFK KinaseGlo: orthogonal confirmation of T. brucei phosphofructokinase inhibitors | shares compounds with Tb PFK inh-1 | Tb PFK enzyme, ATP depletion, Kinase-Glo Plus luminescence | Potency, µM (titrated, usually from 57.5 µM), without a hit: at the top dose inhibition | actives 47% (n = 1,100) | AID 504636; calls by dose curve; note: nearly all actives have a fitted effect of over 60% in size
Tb PFK inh-2: T. brucei PFK enzyme inhibition, hit validation; Potency, µM (series often up to 57.5 µM), for inactives: at the top dose activity change, negative = inhibition, most hits filed as inhibitors; actives 41% (n = 1,100); shares compounds with Tb PFK inh-1; purified T. brucei PFK, ADP-Glo luminescence, 45 min;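 note: plate controls were full PFK enzyme control for no effect and no enzyme control for full effect; nearly all actives have a fitted effect of over 60% in size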
* hit, by the source's call. Unless noted, calls come from the whole dose curve; as a rule, active = well fitted curve in the direction sought with a large enough effect; inconclusive = small, poorly fitted or top-dose-only effect, or another doubt; inactive = no such curve, though single readings can be large; an effect the other way counts as inactive or inconclusive. Potency is the fitted concentration of half-maximal effect.

CCn1c(=O)c(C(=O)Nc2nc3ccccc3[nH]2)c(O)c2ccccc21 was read as Chronic BCR inh inconclusive, MBNL1 CUG block -12%, B2AR arrestin 0%, Tb PFK inh-1 inconclusive, Tb PFK KinaseGlo -32% and Tb PFK inh-2 inconclusive.
`O=C(COC(=O)Cc1ccc(Cl)c(Cl)c1)Nc1ccc2[nH]c(=O)[nH]c2c1` gave Chronic BCR inh 13%, B2AR arrestin 0%, Tb PFK inh-1 21µM*, Tb PFK KinaseGlo inconclusive and Tb PFK inh-2 13µM*.
Screening Oc1ccc(C(=S)N2CCN(Cc3ccccc3)CC2)cc1 returned Chronic BCR inh 0%, MBNL1 CUG block 3%, B2AR arrestin 0%, Tb PFK inh-1 inconclusive, Tb PFK KinaseGlo 9.5µM* and Tb PFK inh-2 19µM*.
For CC1(NC(=O)Cc2csc(-c3cccc(Cl)c3)n2)CCS(=O)(=O)C1 (stereo not given) the results were Chronic BCR inh inconclusive, B2AR arrestin 0% and Tb PFK inh-1 -1%.
Screening COc1cc(/C=C/c2ccc3c([N+](=O)[O-])cccc3n2)ccc1OCC(=O)O returned Chronic BCR inh 1%, MBNL1 CUG block inconclusive, B2AR arrestin 0%, Tb PFK inh-1 inconclusive, Tb PFK KinaseGlo -25% and Tb PFK inh-2 inconclusive.
O=C(COC(=O)c1ccccc1Oc1ccccc1)NCc1ccco1 was read as Chronic BCR inh 1%, MBNL1 CUG block 0%, B2AR arrestin 0%, Tb PFK inh-1 27µM*, Tb PFK KinaseGlo 17µM* and Tb PFK inh-2 inconclusive.
For COc1ccc(CNC(=O)COC(=O)c2ccc(S(=O)(=O)N3CCCCC3)cc2)cc1 the results were Chronic BCR inh 11%, B2AR arrestin 0% and Tb PFK inh-1 7%.
`C/C(CCc1ccc2c(c1)OCO2)=N\NC(=S)NC(C)C` gave Chronic BCR inh inconclusive, B2AR arrestin 11% and Tb PFK inh-1 0%.
Screening CC(=O)CSc1nnc(Cc2ccc([N+](=O)[O-])cc2)o1 returned Chronic BCR inh -1%, MBNL1 CUG block inconclusive, B2AR arrestin 0%, Tb PFK inh-1 inconclusive, Tb PFK KinaseGlo inconclusive and Tb PFK inh-2 -25%.
CC(=O)Nc1ccc(S(=O)(=O)Nc2nc3n(n2)C(c2ccccc2)C=C(c2ccc(Cl)cc2)N3)cc1 (stereo not given) was read as Chronic BCR inh -2%.
`CC1(C)C(=O)Nc2ccccc2N1C(=O)COC(=O)Cc1ccc(Cl)c(Cl)c1` gave Chronic BCR inh -4%, B2AR arrestin -1%, Tb PFK inh-1 24µM*, Tb PFK KinaseGlo inconclusive and Tb PFK inh-2 inconclusive.
For N#Cc1cccc(NCC(=O)Nc2ccc3c(c2)OCCO3)c1 the results were Chronic BCR inh -1%, MBNL1 CUG block -11%, B2AR arrestin 0%, Tb PFK inh-1 21µM*, Tb PFK KinaseGlo 27µM* and Tb PFK inh-2 30µM*.
CCOc1ccc(C(=O)NCc2ccco2)cc1OCC was read as Chronic BCR inh 7%, MBNL1 CUG block -1%, B2AR arrestin 0% and Tb PFK inh-1 -5%.
For COc1ccc(C(=O)CSc2nnc(CNc3ccc(F)cc3)o2)cc1 the results were Chronic BCR inh inconclusive, MBNL1 CUG block 12%, B2AR arrestin 0%, Tb PFK inh-1 17µM*, Tb PFK KinaseGlo 12µM* and Tb PFK inh-2 24µM*.
For Cn1c(=O)cc(OCCCC(=O)N2CCCCC2)c2ccccc21 the results were Chronic BCR inh -14%, MBNL1 CUG block -14%, B2AR arrestin 0% and Tb PFK inh-1 -2%.
Screening O=C1C(=O)N(CCCn2ccnc2)C(c2ccc(Br)cc2)/C1=C(\O)c1ccc2c(c1)OCCO2 (stereo not given) returned Chronic BCR inh -3%, MBNL1 CUG block 2%, B2AR arrestin 0% and Tb PFK inh-1 0%.
For CCCCC(=O)c1ccc(O)cc1 the results were Chronic BCR inh inconclusive, MBNL1 CUG block 3%, B2AR arrestin 0% and Tb PFK inh-1 0%.
For CCN(CC)c1ccc(NC2=C(Cl)C(=O)c3ccccc3C2=O)cc1 the results were Chronic BCR inh inconclusive, MBNL1 CUG block inconclusive, B2AR arrestin 15%, Tb PFK inh-1 inconclusive, Tb PFK KinaseGlo 8% and Tb PFK inh-2 -9%.
For Cc1c(NC(=O)c2ccc(Cl)c([N+](=O)[O-])c2)cccc1-n1cnnn1 the results were Chronic BCR inh 2%, B2AR arrestin 0%, Tb PFK inh-1 inconclusive, Tb PFK KinaseGlo inconclusive and Tb PFK inh-2 inconclusive.
O=[N+]([O-])c1ccc(Cc2ccncc2)cc1 was read as Chronic BCR inh 1%, MBNL1 CUG block inconclusive, B2AR arrestin 0%, Tb PFK inh-1 inconclusive, Tb PFK KinaseGlo inconclusive and Tb PFK inh-2 30µM*.
For O=C(NCc1cccc(Cl)c1)c1ccc(N2CC3CC(C2)c2cccc(=O)n2C3)c(NC(=O)c2cccnc2)c1 (stereo not given) the results were Chronic BCR inh 1%, MBNL1 CUG block -1%, B2AR arrestin 0%, Tb PFK inh-1 inconclusive, Tb PFK KinaseGlo inconclusive and Tb PFK inh-2 inconclusive.
For O=C(O)c1ccc(-c2ccc(/C=C3\NC(=O)N(Cc4ccc(Cl)cc4)C3=O)o2)cc1Cl the results were Chronic BCR inh -1%, MBNL1 CUG block 11%, B2AR arrestin 0% and Tb PFK inh-1 -11%.
COc1cc(CC(=O)Nc2nc(-c3ccccc3)c(C(C)=O)s2)cc(OC)c1OC was read as Chronic BCR inh inconclusive, MBNL1 CUG block 407%, B2AR arrestin -1%, Tb PFK inh-1 inconclusive, Tb PFK KinaseGlo inconclusive and Tb PFK inh-2 inconclusive.
CSc1ccccc1NC(=O)c1ccc(N2CC3CC(C2)c2cccc(=O)n2C3)c(NC(=O)c2ccncc2)c1 (stereo not given) was read as Chronic BCR inh inconclusive, MBNL1 CUG block -2%, B2AR arrestin -1% and Tb PFK inh-1 -1%.
For CCOc1ccc(C(=O)OCC(=O)NCc2ccco2)cc1OCC the results were Chronic BCR inh 4%, MBNL1 CUG block -8%, B2AR arrestin 3%, Tb PFK inh-1 inconclusive, Tb PFK KinaseGlo inconclusive and Tb PFK inh-2 -15%.
`O=C(O)c1ccccc1NS(=O)(=O)c1cccc(C(F)(F)F)c1` gave Chronic BCR inh inconclusive, MBNL1 CUG block -3%, B2AR arrestin 0% and Tb PFK inh-1 2%.
For CC(C)NC(=O)Nc1ccc2c(c1)C(=O)N([C@H](C)CO)C[C@@H](C)[C@@H](CN(C)C(=O)NC1CCCCC1)O2 the results were Chronic BCR inh -1%, B2AR arrestin -2% and Tb PFK inh-1 0%.
